Results published in PubChem BioAssay.
Active and inactive are the calls of the source. Unless noted, no rule for the calls is given here.

What was measured:
[1] = anti-His antibody binders, primary screen, artefact control for SMM control protein annotation, biochemical, small-molecule microarray, 635 nm fluorescence (AID 1128); conditions: anti-His Alexa647 antibody binding, higher = more signal;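 also: score merges feature fluorescence with signal-to-noise for each printed compound spot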
[2] = system: Human papillomavirus type 1a E7 protein (residues 1-88); assay: HPV1a E7 small-molecule binders, primary screen, biochemical, small-molecule microarray, residues 1-88, 635 nm (AID 1129); conditions: small-molecule microarray binding, fluorescence 635 nm; higher = more signal
[3] = target: Focal adhesion kinase 1 (Homo sapiens) (UniProt Q05397); assay: small-molecule microarray binders of FAK, primary screen, biochemical, 635/667 nm fluorescence, BSA, DTT (AID 1130); conditions: PTK2 binding, 635 nm fluorescence, higher = more signal;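 also: composite of spot emission at 667 nm and signal to noise over triplicate slides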
[4] = system: Fibrinogen (Alexa647-labelled); assay: fibrinogen binders on compound microarrays, profiling panel, artefact control for SMM control-protein annotation, biochemical, small-molecule microarray, 635/667 nm fluorescence (AID 1131); conditions: fibrinogen-A647 binding fluorescence, higher = more signal;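 also: z-score merges 667 nm fluorescence with per-spot signal-to-noise over triplicate slides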
[5] = target: Follistatin (Homo sapiens) (UniProt P19883); assay: follistatin binders on small-molecule microarrays, primary screen, biochemical, small-molecule microarray, 635/667 nm fluorescence (AID 1132); conditions: FST binding, 635 nm fluorescence, higher = more signal
[6] = target: Fibroblast growth factor 2 (Homo sapiens) (UniProt P09038); assay: FGF2 binders on small-molecule microarrays, primary screen, biochemical, small-molecule microarray, 635/667 nm fluorescence (AID 1133); conditions: small-molecule microarray binding, FGF2, fluorescence 635/667; higher = more signal
[7] = mitochondrial membrane potential change in A549 cells, profiling panel, cell-based, JC-1 fluorescence, basal, 24 h, 100 nL (AID 1138); conditions: higher = more signal;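 also: A549 lung adenocarcinoma cells under basal conditions with no added stimulus; test concentration not given here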
Lefty1 = Lefty1 binders on small-molecule microarrays, primary screen, biochemical, small-molecule microarray, 635/667 nm fluorescence (AID 1139); conditions: small-molecule microarray binding, fluorescence 635/667; higher = more signal
[8] = system: wheat germ agglutinin (Triticum aestivum), Alexa647-labelled; assay: wheat germ agglutinin binders on compound microarrays, profiling panel, artefact control for SMM control-protein annotation, biochemical, small-molecule microarray, 635/667 nm fluorescence (AID 1140); conditions: WGA-A647 binding, 635 nm fluorescence, higher = more signal;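 also: score merges 667 nm feature emission with signal to noise over triplicate slides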
[9] = target: Luciferin 4-monooxygenase (Photinus pyralis) (UniProt P08659); assay: firefly luciferase enzyme inhibitors, primary screen, biochemical, luminescence, purified enzyme, 2006 set (AID 1141); conditions: SteadyGlo luminescence, 30 min, higher = more signal, called active from +8 up or from −8 down;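 also: cell-free assay with purified firefly luciferase at 100 ng per well in PBS; test concentration not given here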
[10] = system: Wnt5a (protein binding on small-molecule microarray); assay: Wnt5a binders on small-molecule microarray, primary screen, biophysical, 635/667 nm fluorescence (AID 1142); conditions: 635 nm fluorescence, higher = more signal;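 also: fluorescence read at 667 nm with signal to noise per printed feature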
[11] = cell viability in Huh7 cells, primary screen, cytotoxicity control for HCV replication inhibitor project, CellTiter-Glo luminescence, basal, 48 h (AID 1143); conditions: Huh7 HCV replicon, higher = more signal, called active from +8 up or from −8 down;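 also: Huh7 hepatoma cells carrying a hepatitis C replication reporter with no stimulus; test concentration not given here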
[12] = P. aeruginosa biofilm formation inhibitors, primary screen, PAO1 strain, BacTiter-Glo luminescence, LB-PBS (AID 1144); conditions: 12 h, higher = more signal
[13] = CREB reporter modulators without forskolin, primary screen, cell-based, PC12, CRE-LacZ reporter, unstimulated (AID 1145); conditions: no forskolin, luminescence, 4.5 h, higher = more signal, called active from +8 up or from −8 down
[14] = CREB reporter modulators under forskolin, primary screen, cell-based, PC12, CRE-LacZ reporter, forskolin-stimulated (AID 1146); conditions: luminescence, 4.5 h, higher = more signal, called active from +8 up or from −8 down;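 also: PC12 cells with 6xCRE LacZ reporter stimulated by forskolin 10 µM; beta-galactosidase reporter signal reflecting CREB driven transcription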
[15] = target: Streptavidin (Streptomyces avidinii) (UniProt P22629); assay: streptavidin binders on small-molecule microarray, primary screen, artefact control for SMM compound annotation, biophysical, 635/667 nm fluorescence (AID 1147); conditions: streptavidin binding, higher = more signal;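 also: signal reflects streptavidin binding to arrayed compounds as a control protein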
[16] = small-molecule binders of probe aInhba, primary screen, biochemical, small-molecule microarray, 635/667 nm fluorescence (AID 1148); conditions: higher = more signal;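 also: score merges 667nm spot fluorescence with signal-to-noise for antibody binding to printed compounds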
Torsin-1A (Homo sapiens) [17] = target: Torsin-1A (Homo sapiens) (UniProt O14656); assay: torsin A binders from cell lysate, primary screen, small-molecule microarray, wild-type, 635/667 nm (AID 1149); conditions: COS7 hTOR1A-WT lysate, 635 nm fluorescence, higher = more signal
Torsin-1A (Homo sapiens) [18] = target: Torsin-1A (Homo sapiens) (UniProt O14656); assay: small-molecule binders of mutant TOR1A in lysate, primary screen, cell lysate, small-molecule microarray, COS7 lysate, 635/667 nm fluorescence (AID 1150); conditions: COS7 hTOR1A mutant lysate, 635 nm fluorescence, higher = more signal;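 also: score pools 667 nm emission and signal to noise measuring lysate protein binding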
[19] = system: Sonic hedgehog protein (Shh); assay: small-molecule binders of Shh protein, primary screen, biochemical, small-molecule microarray, 635/667 nm fluorescence (AID 1151); conditions: small-molecule microarray binding, 635 nm fluorescence; higher = more signal;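 also: Shh protein binding to compounds spotted on small-molecule microarray slides; score combines spot fluorescence intensity with signal-to-noise across triplicate slides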

Follistatin (Homo sapiens), sequence (P19883 whole entry, looked up): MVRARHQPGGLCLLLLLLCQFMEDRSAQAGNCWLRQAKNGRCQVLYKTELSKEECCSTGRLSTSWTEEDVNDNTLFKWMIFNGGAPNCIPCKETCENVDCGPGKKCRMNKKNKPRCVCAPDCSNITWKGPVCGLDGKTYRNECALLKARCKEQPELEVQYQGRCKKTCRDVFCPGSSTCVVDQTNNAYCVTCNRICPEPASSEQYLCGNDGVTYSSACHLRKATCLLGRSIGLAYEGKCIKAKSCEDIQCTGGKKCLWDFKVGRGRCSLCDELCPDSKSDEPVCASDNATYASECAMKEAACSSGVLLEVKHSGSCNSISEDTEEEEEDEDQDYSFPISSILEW
Focal adhesion kinase 1 (Homo sapiens), sequence (Q05397 whole entry, looked up): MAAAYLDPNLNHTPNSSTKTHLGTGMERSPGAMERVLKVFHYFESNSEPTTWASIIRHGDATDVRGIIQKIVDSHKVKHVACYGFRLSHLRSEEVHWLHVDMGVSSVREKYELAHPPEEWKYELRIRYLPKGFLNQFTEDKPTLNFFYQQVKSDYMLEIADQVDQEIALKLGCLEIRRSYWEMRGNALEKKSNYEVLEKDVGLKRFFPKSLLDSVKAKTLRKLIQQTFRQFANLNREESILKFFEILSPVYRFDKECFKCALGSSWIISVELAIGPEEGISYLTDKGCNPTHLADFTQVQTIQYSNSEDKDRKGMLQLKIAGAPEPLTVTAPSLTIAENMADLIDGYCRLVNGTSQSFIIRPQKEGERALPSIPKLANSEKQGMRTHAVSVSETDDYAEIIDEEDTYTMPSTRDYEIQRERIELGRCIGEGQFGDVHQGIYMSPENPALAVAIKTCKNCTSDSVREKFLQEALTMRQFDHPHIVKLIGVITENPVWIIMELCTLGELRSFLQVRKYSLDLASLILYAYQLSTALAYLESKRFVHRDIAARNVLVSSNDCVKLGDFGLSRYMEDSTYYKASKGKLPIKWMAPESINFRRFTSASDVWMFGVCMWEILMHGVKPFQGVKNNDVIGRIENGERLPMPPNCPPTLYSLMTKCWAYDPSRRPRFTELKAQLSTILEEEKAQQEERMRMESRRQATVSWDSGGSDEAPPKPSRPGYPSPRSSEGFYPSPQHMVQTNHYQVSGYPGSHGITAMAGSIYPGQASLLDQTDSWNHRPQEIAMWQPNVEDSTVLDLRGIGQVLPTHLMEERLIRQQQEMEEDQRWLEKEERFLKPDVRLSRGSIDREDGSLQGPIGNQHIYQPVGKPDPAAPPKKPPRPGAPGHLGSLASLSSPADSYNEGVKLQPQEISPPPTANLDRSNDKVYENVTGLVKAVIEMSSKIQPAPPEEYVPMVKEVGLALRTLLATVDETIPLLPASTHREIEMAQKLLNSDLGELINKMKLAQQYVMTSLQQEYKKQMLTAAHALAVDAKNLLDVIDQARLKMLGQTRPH
Streptavidin (Streptomyces avidinii), sequence (P22629 whole entry, looked up): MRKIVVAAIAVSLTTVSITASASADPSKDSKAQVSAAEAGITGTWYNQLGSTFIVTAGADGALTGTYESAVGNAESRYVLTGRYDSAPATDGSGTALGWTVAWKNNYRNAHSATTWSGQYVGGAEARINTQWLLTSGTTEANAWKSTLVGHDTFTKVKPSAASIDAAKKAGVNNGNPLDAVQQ
Fibroblast growth factor 2 (Homo sapiens), sequence (P09038 whole entry, looked up): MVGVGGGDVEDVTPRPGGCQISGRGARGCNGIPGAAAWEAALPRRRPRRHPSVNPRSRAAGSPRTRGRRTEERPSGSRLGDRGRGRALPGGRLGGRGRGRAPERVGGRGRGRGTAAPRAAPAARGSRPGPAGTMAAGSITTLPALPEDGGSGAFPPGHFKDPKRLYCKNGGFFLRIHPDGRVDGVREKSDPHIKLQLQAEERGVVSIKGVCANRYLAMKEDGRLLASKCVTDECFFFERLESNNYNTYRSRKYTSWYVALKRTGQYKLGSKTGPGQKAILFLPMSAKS
Luciferin 4-monooxygenase (Photinus pyralis), sequence (P08659 whole entry, looked up): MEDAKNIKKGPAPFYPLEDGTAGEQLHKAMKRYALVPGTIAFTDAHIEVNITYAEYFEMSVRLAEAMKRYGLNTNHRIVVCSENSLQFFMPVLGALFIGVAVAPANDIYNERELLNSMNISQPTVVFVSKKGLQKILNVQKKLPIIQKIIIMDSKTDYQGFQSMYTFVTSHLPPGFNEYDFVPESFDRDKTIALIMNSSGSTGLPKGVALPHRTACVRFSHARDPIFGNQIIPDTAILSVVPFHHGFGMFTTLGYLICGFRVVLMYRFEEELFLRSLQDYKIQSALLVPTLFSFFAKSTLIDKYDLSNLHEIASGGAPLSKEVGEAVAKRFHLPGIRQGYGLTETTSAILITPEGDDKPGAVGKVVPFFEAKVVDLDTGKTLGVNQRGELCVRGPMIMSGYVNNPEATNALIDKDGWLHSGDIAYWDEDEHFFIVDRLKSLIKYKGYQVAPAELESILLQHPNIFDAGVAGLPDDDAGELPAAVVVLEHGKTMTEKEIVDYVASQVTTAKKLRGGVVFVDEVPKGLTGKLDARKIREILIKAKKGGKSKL
Torsin-1A (Homo sapiens), sequence (O14656 whole entry, looked up): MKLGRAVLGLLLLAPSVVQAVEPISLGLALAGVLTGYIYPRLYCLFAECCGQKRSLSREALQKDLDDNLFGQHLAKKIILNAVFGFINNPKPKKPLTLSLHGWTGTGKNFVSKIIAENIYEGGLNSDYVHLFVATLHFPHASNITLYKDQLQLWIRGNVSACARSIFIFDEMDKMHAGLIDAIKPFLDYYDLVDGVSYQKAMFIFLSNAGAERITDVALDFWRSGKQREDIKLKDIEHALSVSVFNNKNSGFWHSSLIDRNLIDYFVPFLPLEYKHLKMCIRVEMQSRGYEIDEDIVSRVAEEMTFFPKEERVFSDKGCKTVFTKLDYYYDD

Compound | composite z-score [1] | composite z-score [2] | composite z-score [3] | composite z-score [4] | composite z-score [5] | composite z-score [6] | z-score [7] | composite z-score (Lefty1) | composite z-score [8] | z-score [9] | composite z-score [10] | z-score [11] | z-score [12] | z-score [13] | z-score [14] | composite z-score [15] | composite z-score [16] | composite z-score (Torsin-1A (Homo sapiens) [17]) | composite z-score (Torsin-1A (Homo sapiens) [18]) | composite z-score [19]
CC(C)(C)OC(=O)CC[C@@]1(C(=O)O)N=C(c2ccc(OCCCO)cc2)O[C@@H]1c1ccccc1CN=[N+]=[N-] | 2.7 | 0.807 | 0.399 | 0.85 | 0.367 | -0.279 | 0.792 | -0.816 | 0.851 | -2.19 (inactive) | 0.48 | 0.625 (inactive) | -0.21 (inactive) | -0.128 (inactive) | -0.912 (inactive) | 0.725 | 0.239 | 0.0835 | 0.104 | -1.03
CCCCN1CC=CC23O[C@@H]4C=CCOC(=O)[C@@H]4[C@H]2C(=O)N(C(C)CO)[C@@H]3C1=O (stereo not given in full) | -0.461 | -1.01 | -0.243 | -1.32 | -1.55 | -0.588 | -0.414 | -1.56 | -1.02 | -0.313 (inactive) | -0.166 | -0.251 (inactive) | 1.27 (inactive) | -0.488 (inactive) | 0.401 (inactive) | -0.78 | -0.128 | 0.0171 | -0.241 | -0.213
NCCCCCNC(=O)[C@@H]1C[C@@H]2C(=O)N[C@@H](CCCCN)C(=O)N2[C@@H]1c1cccc(OCCO)c1 | 2.33 | -0.0045 | -0.214 | 0.101 | 1.17 | 1.25 | 0.844 | 1.54 | 0.715 | 1.03 (inactive) | 0.331 | 0.21 (inactive) | -0.85 (inactive) | -0.541 (inactive) | -0.304 (inactive) | 0.302 | -0.331 | 0.247 | -0.02 | 1.55
C=CCOC(=O)[C@@H]1[C@H]2C(=O)O[C@H](c3ccccc3)[C@H](c3ccccc3)N2[C@H](c2ccc(OCCOC(=O)[C@H]3C[C@H]4C(=O)N[C@@H](CCCC[N+](C)(C)C)C(=O)N4[C@H]3c3ccc(O)cc3)cc2)[C@@]12C(=O)Nc1ccc(I)cc12 | 2.62 | 1.2 | 0.831 | 0.542 | 1.4 | 1.62 | -1.93 | 1.63 | 0.756 | 0.205 (inactive) | 0.568 | -0.449 (inactive) | -0.0678 (inactive) | 0.277 (inactive) | -0.391 (inactive) | 0.0658 | 0.0982 | 0.636 | 0.644 | 2.15
CN(C)C(=O)[C@]1(CCC(=O)OC(C)(C)C)N=C(c2ccc(OCCCO)cc2)O[C@@H]1c1ccccc1 | 2.57 | 1.27 | 0.712 | 0.97 | 0.562 | 0.399 | 1.58 | -0.781 | 0.448 | -1.41 (inactive) | 0.677 | 0.325 (inactive) | 1.02 (inactive) | 0.493 (inactive) | 0.524 (inactive) | -0.092 | -0.0791 | 0.69 | 2.2 | -0.857
C[C@H]1C2=C3C(CC[C@H]4C(OCc5ccc(F)cc5C(F)(F)F)OC[C@](C)([C@@H]34)N(C(=O)OC(C)(C)C)C2)C2COC(=O)OCC21 (stereo not given in full) | 2.42 | 1.16 | 1.46 | 0.96 | 0.856 | -1.5 | 1.75 | -0.225 | 0.792 | 1.85 (inactive) | 0.163 | -1.13 (inactive) | -0.318 (inactive) | 0.201 (inactive) | 0.796 (inactive) | 1.29 | 0.0992 | 0.639 | 0.988 | -0.789
CC(C)C(O)C1C=CC2C(=O)N(C)C(=O)C2N1Nc1ccccc1 (stereo not given) | 0.932 | 1.14 | 0.746 | 0.78 | 0.828 | 0.0704 | -0.219 | -0.241 | 1.23 | -0.968 (inactive) | 0.361 | 1.03 (inactive) | -1.04 (inactive) | 0.0535 (inactive) | -0.0784 (inactive) | 0.53 | 0.85 | 0.378 | 0.597 | -0.361
COCCOC(=O)N1C(=O)[C@@]2(c3cc(C#CCNC(N)=O)ccc31)[C@H](C(=O)N1CCCCCCC1)[C@H]1C(=O)O[C@H](c3ccccc3)[C@H](c3ccccc3)N1[C@@H]2c1ccc(O)cc1 | -0.269 | 1 | 0.478 | 0.391 | 1.4 | 1.24 | -0.606 | 0.742 | 0.128 | -0.352 (inactive) | 0.233 | -0.204 (inactive) | 0.942 (inactive) | -0.0526 (inactive) | -0.333 (inactive) | 0.399 | -0.101 | 0.266 | 0.216 | 1.12
O=C(NC1CC1)[C@@H]1c2ccccc2C(=O)N(Cc2ccccc2)[C@H]1c1ccc(CO)cc1 | 0.522 | 0.802 | -0.747 | 0.497 | 0.665 | 0.483 | 2.09 | 0.626 | 0.905 | 0.017 (inactive) | 0.336 | -0.878 (inactive) | -0.55 (inactive) | -0.825 (inactive) | -1.22 (inactive) | -0.928 | 0.0111 | -0.892 | -0.665 | 0.443
